# Bioassay records: PubChem BioAssay, National Center for Advancing Translational Sciences (NCATS)
# In the library only some 21% were active in any assay of this set; here they are far more common.
# TDP1 cell noCPT – qHTS for Inhibitors of human tyrosyl-DNA phosphodiesterase 1 (TDP1): qHTS in cells in absence of CPT; DT40 Tdp1-/- hTDP1 cells, no CPT, ATP luminescence, 48 h; Potency, µM (titrated, usually from 46.2 µM), for the others: at the top dose activity change, negative = growth inhibition, usual class: inhibitors; 420,000 tested, 15% active; AID 686978, 2013; note: potency is the fitted concentration of half-maximal effect; nearly all actives have a fitted effect of over 55% in size
#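 Chicken DT40 Tdp1-/- cells complemented with human TDP1, screened without camptothecin (DMSO vehicle only), 400 cells/well. Compounds pin-transferred, cells incubated at 37 °C for at least 48 hr. Growth read as ATP-dependent luminescence (CellTiter-Glo, 30 min at RT).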
# TDP1 cell CPT – qHTS for Inhibitors of human tyrosyl-DNA phosphodiesterase 1 (TDP1): qHTS in cells in presence of CPT | chicken DT40 Tdp1-/-;hTDP1 cells + 20 nM CPT, ATP luminescence, 48 h | Potency, µM (series often up to 46.2 µM), for the others: top-dose activity change, negative = growth inhibition, usual class: inhibitors | 420,000 tested, 12% active | AID 686979, 2013; note: potency is the fitted concentration of half-maximal effect; nearly all actives have a fitted effect of over 55% in size
#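 Chicken DT40 Tdp1-/- cells stably complemented with human TDP1 were seeded at 400 cells/well in medium containing 20 nM camptothecin, exposed to pin-transferred compounds, and grown at 37 °C for at least 48 hr. Viability was read as ATP luminescence.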
# RORg inh – qHTS for inhibitors of ROR gamma transcriptional activity; Nuclear receptor ROR-gamma (Mus musculus), P51450; Drosophila S2 Gal4-RORgamma UAS-luciferase reporter, 20 h; Potency, µM (series often up to 53.6 µM), without a hit: at the top dose activity change, negative = inhibition, most hits filed as inhibitors; 310,000 tested, 5.4% active; AID 2551, 2010; note: potency is the fitted concentration of half-maximal effect; nearly all actives have a fitted effect of over 60% in size
# Target sequence (P51450 whole entry, looked up, the tested form may be a part): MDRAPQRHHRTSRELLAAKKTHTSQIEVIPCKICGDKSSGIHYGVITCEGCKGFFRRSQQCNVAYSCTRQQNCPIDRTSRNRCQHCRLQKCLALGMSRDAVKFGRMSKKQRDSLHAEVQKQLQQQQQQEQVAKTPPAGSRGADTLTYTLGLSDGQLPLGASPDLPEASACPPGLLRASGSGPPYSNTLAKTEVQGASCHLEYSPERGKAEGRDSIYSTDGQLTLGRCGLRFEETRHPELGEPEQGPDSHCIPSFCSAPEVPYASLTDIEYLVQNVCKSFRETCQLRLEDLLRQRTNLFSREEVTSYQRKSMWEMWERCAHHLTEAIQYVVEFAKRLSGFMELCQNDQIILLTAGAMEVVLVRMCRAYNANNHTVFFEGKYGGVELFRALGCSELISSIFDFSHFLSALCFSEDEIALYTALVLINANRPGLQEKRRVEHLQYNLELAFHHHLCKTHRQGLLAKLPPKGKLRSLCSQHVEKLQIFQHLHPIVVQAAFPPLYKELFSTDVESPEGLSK
#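 Read-out: Photinus luciferase luminescence; inhibitors lower reporter signal. Insect Schneider cells with Gal4-ROR gamma fusion under metallothionein promoter, UAS reporter; 700 uM final copper sulfate induction, 20 hr, ambient temperature.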
# VP16 counter – VP16 counterscreen qHTS for inhibitors of ROR gamma transcriptional activity; 310,000 tested, 3.5% active; AID 2546, 2010; Drosophila S2 Gal4-VP16 UAS-luciferase, luminescence, 20 h; Potency, µM (titrated, usually from 53.6 µM), for the others: at the highest dose activity, negative = inhibition, hits mostly inhibitors;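 note: Gal4-VP16 expression switched on by copper sulfate through the metallothionein promoter; potency is the fitted concentration of half-maximal effect; nearly all actives have a fitted effect of over 50% in size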
# IL-1B inflam inh – qHTS for Inhibitors of Inflammasome Signaling: IL-1-beta AlphaLISA Primary Screen; activity change, % at 57.5 µM; 360,000 tested, 4.7% active; AID 743279, 2014; THP-1 LPS/ATP IL-1B secretion, AlphaLISA, 16 h; stronger effect = lower value; in the data active = activity change below about -50%; inconclusive = mostly about -30% to -49%
#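 Secreted IL-1B measured by AlphaLISA bead assay after 16 h compound exposure of THP-1 cells; compounds (final up to 57.5 uM) added 1 h before LPS (250 ng/mL) and ATP (1.25 mM) stimulation; lower signal means less secretion.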
# ELG1 DNA repair – qHTS screen for small molecules that inhibit ELG1-dependent DNA repair in human embryonic kidney (HEK293T) cells expressing luciferase-tagged ELG1; 330,000 tested, 2.3% active; HEK293T ELG1-luciferase reporter, luminescence, 16 h; DNA damage induced by 5-fluorouridine; Potency, µM (series often up to 46.1 µM), for the others: at the top dose activity change, negative = inhibition, most hits filed as inhibitors; note: potency is the fitted concentration of half-maximal effect; nearly all actives have a fitted effect of over 55% in size
#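 Step one: seed 2,000 cells per well. Step two: pin-transfer compound or DMSO alongside 5-fluorouridine. Step three: incubate 16 hr, 37 °C, 5% CO2. Step four: add ONE-Glo, wait 30 min, read luminescence.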
# * = called active by the depositor; ? = inconclusive; · = no result shown; [ ] = dose if it differs, or a comment. Unless noted, calls come from the whole dose curve; as a rule, active = well fitted curve in the direction sought with a large enough effect; inconclusive = small, poorly fitted or top-dose-only effect, or another doubt; inactive = no such curve, though single readings can be large; an effect the other way counts as inactive or inconclusive. % is set by controls: 0 for no effect and ±100 for the full control effect.
SMILES,TDP1 cell noCPT,TDP1 cell CPT,RORg inh,VP16 counter,IL-1B inflam inh,ELG1 DNA repair
CCN(CC)c1ccc2cc(C(N)=O)c(=O)oc2c1,-29%,-16%,15%,8%,12,?
Cc1ccc(NC(=O)C(=O)NCC(c2cccnc2)N2CCc3ccccc3C2)cc1 (stereo not drawn),16µM*,21µM*,·,·,·,·
COc1cccc(-c2ccc3c(c2)O[C@@H](CN(C)Cc2cncnc2)[C@@H](C)CN([C@H](C)CO)S3(=O)=O)c1,9.2µM*,23µM*,·,·,1,·
CN1C(=O)CC2(C)C1=CCc1scnc12 (stereo not drawn),-5%,7%,·,·,14,·
CC(=O)CC1c2cc(F)ccc2C=C(c2ccsc2)N1c1ccc(C#CC2(O)CCCCC2)cc1 (stereo not drawn),23µM*,?,·,·,-6,·
Oc1ccccc1C1Nc2cccc3cccc(c23)N1,?,?,16%,-15%,10,18%
COc1ccc(NC(=O)CCCc2nnc3n(C(C)C)c(=O)c4sccc4n23)cc1Cl,23µM*,13µM*,·,·,·,·
Cc1ccc(C(C(=O)NC2CCCCC2)N(Cc2ccco2)C(=O)Cc2c[nH]c3ccccc23)o1 (stereo not drawn),?,?,1%,-7%,-77*,?
Cc1cccc(C)c1NC(=O)Cn1c(=O)n(CCC(=O)NCc2ccccc2Cl)c(=O)c2sccc21,-4%,-1%,·,·,·,·
CCCCC(=O)c1ccc(OC(=O)c2ccc([N+](=O)[O-])cc2)cc1,-16%,-27%,·,·,1,·
CC(C)Cn1c(SC(C)C(=O)NC2CC2)nnc1-c1ccccc1F (stereo not drawn),-12%,-28%,·,·,9,27%
CCCOP(=O)(c1ccc(N(C)C)cc1)C(Nc1ccccc1)c1ccc(N(C)C)cc1 (stereo not drawn),2.3µM*,8.2µM*,?,?,6,?
CCOC(=O)c1c(NC(=O)c2cccs2)sc2c1CCC2,0%,-5%,5%,-6%,-2,15%
O=C(CSc1nc(-c2ccc(F)cc2)[nH]c1-c1ccccc1)Nc1ccccc1,12µM*,18µM*,·,·,·,·
O=[N+]([O-])c1ccccc1/C=N/NC1=NCCN1,-8%,2%,·,·,-7,·
COc1ccc(C2c3cc4c(cc3OC(NNC(N)=O)C2C)OCO4)cc1 (stereo not drawn),?,?,·,·,16,·
CCOC(=O)c1sc(Nc2nc(OC)cc(OC)n2)nc1C,21µM*,?,8%,-1%,53,26µM*
CCNC(=S)N1CCN=C1Nc1nc(C)cc(C)n1,23%,19%,18µM*,9%,-8,?
Cc1ccc(NS(=O)(=O)N2CCOCC2)cc1Cl,8%,5%,0.35µM*,30%,6,0%
O=C(NCc1ccccc1Cl)C1CCCN(c2ncnc3c2nc2n3CCCCC2)C1 (stereo not drawn),?,?,?,-5%,-20,?
COc1ccc(/C=N/n2c(C)nnc2C)c(OC)c1OC,0%,15%,-54%,-16%,9,?
Cc1ccc2c(c1)N(C(=O)CCC(=O)NC1CCN(Cc3ccccc3)CC1)CC(C)O2 (stereo not drawn),?,21µM*,30%,-3%,-6,-3%
CNc1nc(Nc2ccc(C)cc2C)c2sccc2n1,16µM*,13µM*,·,·,0,·
CC1=C(C(=O)Nc2ccc([N+](=O)[O-])cc2)C(c2cccc(C(F)(F)F)c2)NC(=S)N1c1ccccc1 (stereo not drawn),16µM*,13µM*,?,?,?,?
CC(C)(C)c1ccc(CC(=O)N2CCC2(C)C(=O)Nc2cccc3cccnc23)cc1 (stereo not drawn),23µM*,?,·,·,-4,·
SMILES,TDP1 cell noCPT,TDP1 cell CPT,RORg inh,VP16 counter,IL-1B inflam inh,ELG1 DNA repair
COc1ccc2c(c1)-c1nc(-n3ncc(C(=O)N(C)C(C)c4ccon4)c3C3CC3)ncc1CC2 (stereo not drawn),?,-20%[9.04 µM],·,·,·,·
O=C(CSc1cn(CC(=O)N2CCCCC2)c2ccccc12)NCc1ccccc1Cl,?,23µM*,·,·,·,·
COc1ccc(-n2nnc3c(SCC(=O)Nc4ccc5c(c4)OCCO5)ncnc32)cc1,·,·,7.9µM*,?,·,2%
O=C(O)c1ccccc1Sc1c([N+](=O)[O-])cc(C(F)(F)F)cc1[N+](=O)[O-],?,?,?,?,-67*,27%
Cc1cc(C)c2c(CC(=O)Nc3ccc(S(=O)(=O)Nc4ncccn4)cc3)coc2c1,-14%,-17%,·,·,·,·
C=C(C(=O)OCC)C(=O)c1ccccc1,·,·,4%,-1%,·,·
O=C(Cc1cccs1)Nc1cccc(-c2nnc(-c3ccco3)o2)c1,12µM*,16µM*,-31%,-5%[10 µM],?,?
CCN1CCN(c2nc(N)c([N+](=O)[O-])c(Nc3cccc(C)c3)n2)CC1,?,?,-17%,-8%,·,-18%
CCCCC(=O)Nc1ccc(NC(=S)NC(=O)c2cccs2)cc1OC,-17%,-4%,10µM*,?,0,-5%
Cc1ccc(C(=O)Nc2cccc(C(F)(F)F)c2)cc1NC(=O)c1nccn1C,3%,2%,-6%,-14%,76,23%
